Test [1] in a line: Quantitative High-Throughput drug screen in 47 multiple myeloma cell lines against the NCATS MIPE library collection: U266_ATCC cell viability assay (AID 1919864). Note: nearly all actives have a fitted effect of over 35% in size. In short, it runs like this: (§1)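 Myeloma cells (500/well) treated with MIPE 4.0 compounds for 48 h at 37 °C, 5% CO2. Viability read as ATP via CellTiter-Glo luminescence after 5 min at RT; DMSO-only wells = 100%, media-only = 0% viability.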

Test [2] in a line: Quantitative High-Throughput drug screen in 47 multiple myeloma cell lines against the NCATS MIPE library collection: XG6_PLB cell viability assay (AID 1919865). Note: nearly all actives have a fitted effect of over 40% in size. In outline: as §1
Test [3] is described as follows: Quantitative High-Throughput drug screen in 47 multiple myeloma cell lines against the NCATS MIPE library collection: XG1_PLB cell viability assay (AID 1919866). Note: nearly all actives have a fitted effect of over 35% in size. In outline:
as §1

The nature of test [4]: Quantitative High-Throughput drug screen in 47 multiple myeloma cell lines against the NCATS MIPE library collection: VP6_DJ cell viability assay (AID 1919867). Note: nearly all actives have a fitted effect of over 40% in size. In short, it runs like this: as §1
The nature of test [5]: Quantitative High-Throughput drug screen in 47 multiple myeloma cell lines against the NCATS MIPE library collection: UTMC2_PLB cell viability assay (AID 1919868). Note: nearly all actives have a fitted effect of over 55% in size. Conditions: CellTiter-Glo ATP luminescence, 48 h; viability (% of DMSO control): at 45.8 µM (top of the series). In outline: as §1
Background: In ATP-based viability assays light output follows the ATP content of the culture.

Test [6] can be described thus: Quantitative High-Throughput drug screen in 47 multiple myeloma cell lines against the NCATS MIPE library collection: PE2_PLB cell viability assay (AID 1919869). Note: nearly all actives have a fitted effect of over 35% in size. In short, it runs like this:
as §1

A short description of test [7]: Quantitative High-Throughput drug screen in 47 multiple myeloma cell lines against the NCATS MIPE library collection: RPMI8226_ATCC cell viability assay (AID 1919871). Note: nearly all actives have a fitted effect of over 30% in size. In short, it runs like this: as §1
A short description of test [8]: Quantitative High-Throughput drug screen in 47 multiple myeloma cell lines against the NCATS MIPE library collection: KMS11_JCRBsus cell viability assay (AID 1919873). Note: nearly all actives have a fitted effect of over 50% in size. In outline: as §1
Test [9] in a line: Quantitative High-Throughput drug screen in 47 multiple myeloma cell lines against the NCATS MIPE library collection: PCM6_Riken cell viability assay (AID 1919870). Note: nearly all actives have a fitted effect of over 30% in size. In short, it runs like this: as §1
The nature of test [10]: Quantitative High-Throughput drug screen in 47 multiple myeloma cell lines against the NCATS MIPE library collection: OPM2_DSMZ cell viability assay (AID 1919872). Note: nearly all actives have a fitted effect of over 30% in size. In short, it runs like this:
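Viability readout: CellTiter-Glo luminescence following 5 min room-temperature incubation with reagent. Prior exposure: 48 h, 37C, humidified 5% CO2, 500 cells per well.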

Inconclusive results are not listed. The source made the active and inactive calls. Calls come from the whole dose curve; as a rule, active = well fitted cell-killing curve with a large enough effect; inconclusive = small, poorly fitted or top-dose-only effect, or effect the other way; inactive = no such curve, though single readings can be large or run the other way.
Potency is the fitted concentration of half-maximal effect.

With `CC[C@@]1([C@@H]2O[C@@H]([C@H]3O[C@@](O)(CO)[C@H](C)C[C@H]3C)C[C@H]2C)CC[C@H]([C@]2(C)CC[C@]3(C[C@H](O)[C@@H](C)[C@@H]([C@@H](C)[C@@H](OC)[C@H](C)C(=O)O)O3)O2)O1`, the Potency was 0.363 µM (active) in test [1]; 0.257 µM (active) in [2]; 0.363 µM (active) in test [3]; 0.512 µM (active) in [4]; 0.182 µM (active) in [5]; 0.323 µM (active) in [6]. Also, the Potency in [7] is 0.229 µM (active); in [8], 0.288 µM (active).
Turning to `CC(C)[C@H](CO)Nc1nc(Nc2cccc(Cl)c2)c2ncn(C(C)C)c2n1`, the Potency in [1] was 18.7 µM (active); in test [2], 5.26 µM (active); in [3], 6.62 µM (active); in test [4] it was 13.2 µM (active); in [6], 18.7 µM (active); in [9] it was 16.6 µM (active). For the same compound, the Potency in [10] was 20.9 µM (active); in test [8], 11.8 µM (active).
As to `CCCNS(=O)(=O)Nc1ncnc(OCCOc2ncc(Br)cn2)c1-c1ccc(Br)cc1`, the Potency result in [1], in test [2], in test [3], in [4], in [5] and in test [9] was “inactive” in each case. Also, the Potency result in test [10] and in test [8] was “inactive” each time.
Turning to `CNC(=O)c1ccc(Nc2cc(Nc3ccccc3S(=O)(=O)C(C)C)c3cc[nH]c3n2)nc1`, the Potency in [1] is 1.48 µM (active); in test [2] it was 0.662 µM (active); in test [3] it was 0.296 µM (active); in test [4], 0.526 µM (active); in test [6] it was 1.18 µM (active); in test [9], 1.18 µM (active). Also, the Potency was 18.7 µM (active) in [7], 7.43 µM (active) in test [10] and 2.64 µM (active) in [8].
`C[C@H](NC(=O)C(C#N)=Cc1cccc(Br)n1)c1ccccc1`: the Potency was 6.62 µM (active) in test [1]; 2.35 µM (active) in test [2]; 2.09 µM (active) in [3]; 2.35 µM (active) in test [4]; 3.32 µM (active) in [5]; 2.64 µM (active) in test [6]. Besides, the Potency in [9] is 2.09 µM (active); in [10], 7.43 µM (active); in [8], 5.26 µM (active).
For the compound `CCOC(=O)[C@H](CCc1ccccc1)N[C@@H](C)C(=O)N1[C@@H](C(=O)O)C[C@H]2CCC[C@@H]21`, the Potency in test [1] was 8.33 µM (active); in test [2], 7.43 µM (active); in [3], 7.43 µM (active); in test [4], 6.62 µM (active); in test [6], 8.33 µM (active); in [9] it was 8.33 µM (active). Also, the Potency is 20.9 µM (active) in [7], 26.4 µM (active) in [10] and 6.62 µM (active) in [8].
Take `COc1ccc(CCC(=O)c2c(O)cc(O[C@@H]3O[C@H](CO)[C@@H](O)[C@H](O)[C@@H]3O[C@@H]3O[C@@H](C)[C@H](O)[C@@H](O)[C@@H]3O)cc2O)cc1O`: the Potency in test [1] is 8.33 µM (active); in test [2], 5.26 µM (active); in test [3] it was 7.43 µM (active); in test [4], 9.35 µM (active); in test [5], 9.35 µM (active); in test [6], 7.43 µM (active). The Potency in [9] was 7.43 µM (active). The Potency entry in test [10] and in [8] was “inactive” throughout.
As to `CN(C)CC(=O)N1CCC(c2ccc(NC(=O)c3ncc(C#N)[nH]3)c(C3=CCCCC3)c2)CC1`, the Potency is 8.33 µM (active) in [1]; 18.7 µM (active) in test [2]; 16.6 µM (active) in [3]; 23.5 µM (active) in [4]; 20.9 µM (active) in test [6]; 14.8 µM (active) in test [9]. The Potency in [8] was 18.7 µM (active). Besides, the Potency entry in [7] and in test [10] was “inactive” in each case.
Consider `Cn1cc(C2=C(c3c4n(c5ccccc35)CCC(CN)C4)C(=O)NC2=O)c2ccccc21` (stereo not drawn), for which the Potency in [1] is 16.6 µM (active); in [2] it was 7.43 µM (active); in test [3], 7.43 µM (active); in [4] it was 6.62 µM (active); in [6], 7.43 µM (active); in test [9] it was 5.26 µM (active). For the same compound, the results for the Potency in test [10] and in test [8] were 18.7 µM (active) and 7.43 µM (active), respectively.
As for `CC(=O)SCC(Cc1ccccc1)C(=O)NCC(=O)OCc1ccccc1` (stereo not drawn), the Potency is 1.32 µM (active) in test [1]; 1.05 µM (active) in test [2]; 2.96 µM (active) in test [3]; 5.9 µM (active) in test [4]; 0.935 µM (active) in test [6]; 1.48 µM (active) in test [9]. Also, the Potency in [10] was 5.9 µM (active).
For the compound `CC(C=CC1=C(C)CCCC1(C)C)=CC=CC(C)=CC(=O)Nc1ccc(O)cc1`, the Potency in test [1] is 38.2 µM (active); in [2], 13.6 µM (active); in test [3], 15.2 µM (active); in test [4] it was 12.1 µM (active); in test [6] it was 12.1 µM (active); in [9], 13.6 µM (active). Moreover, the Potency in [7] was 24.1 µM (active); in [10], 17.1 µM (active); in test [8] it was 19.1 µM (active).
As to `Cn1cc(-c2cnn3c(N)c(Br)c([C@H]4CCCNC4)nc23)cn1`, the Potency in test [1] is 7.43 µM (active); in test [2] it was 0.264 µM (active); in [3] it was 0.526 µM (active); in test [4], 0.662 µM (active); in test [6] it was 1.05 µM (active); in test [9], 0.662 µM (active). In addition, the figures for the Potency in [7] and in [8] were 7.43 µM (active) and 5.26 µM (active), respectively.
As to `Nc1ncn([C@@H]2O[C@H](CO)[C@@H](O)[C@@H]2O)c(=O)n1`, the Potency in [1] is 10.5 µM (active); in test [2], 9.35 µM (active); in test [3] it was 2.96 µM (active); in [4], 11.8 µM (active); in [5], 8.33 µM (active); in test [6], 18.7 µM (active). Further, the Potency in test [9] was 8.33 µM (active); in test [10] it was 14.8 µM (active); in test [8] it was 14.8 µM (active).
As for `O=C1c2c(O)cccc2[C@@H]([C@@H]2O[C@H](CO)[C@@H](O)[C@H](O)[C@H]2O)c2cc(CO)cc(O)c21`, the Potency entry in test [1], in test [2], in [3], in test [4], in test [6] and in test [9] was “inactive” each time. Further, the Potency result in test [7], in test [10] and in [8] was “inactive” each time.
For the compound `c1cncc(CN2CCC(n3ncc4c(N5CCOCC5)nc(-c5ccc6[nH]ccc6c5)nc43)CC2)c1`, the Potency was 5.26 µM (active) in test [1]; 1.66 µM (active) in test [2]; 0.935 µM (active) in [3]; 3.32 µM (active) in test [4]; 1.48 µM (active) in test [6]; 11.8 µM (active) in [9]. Further, the Potency in test [7] is 6.62 µM (active); in test [10], 14.8 µM (active); in test [8] it was 0.59 µM (active).
